Source: PubChem BioAssay
Cruzain inh noDet = inhibitors of Trypanosoma cruzi cruzain without detergent; P25779; purified cruzain, Z-FR-AMC fluorescence, no detergent; Potency, µM, for inactives: max response, negative = inhibition, actives largely listed as inhibitors; 200,000 compounds, 2.3% hits;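 further: plate controls were enzyme without inhibitor for no effect and buffer without enzyme for full effect; nearly all actives have a fitted effect of over 40% in size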
Target sequence (P25779 123-467 limits assumed): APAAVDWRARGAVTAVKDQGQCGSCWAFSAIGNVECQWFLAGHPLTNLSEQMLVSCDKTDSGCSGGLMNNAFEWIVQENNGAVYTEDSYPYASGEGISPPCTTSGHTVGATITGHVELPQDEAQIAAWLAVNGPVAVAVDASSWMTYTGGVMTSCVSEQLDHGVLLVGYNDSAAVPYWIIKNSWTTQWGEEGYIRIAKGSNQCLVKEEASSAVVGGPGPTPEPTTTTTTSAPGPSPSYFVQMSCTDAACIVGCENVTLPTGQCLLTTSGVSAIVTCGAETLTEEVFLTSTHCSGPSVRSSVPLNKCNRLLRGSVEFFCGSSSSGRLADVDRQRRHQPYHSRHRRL
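Detergent-free condition (0.00005% Triton X-100) in acetate buffer pH 5.5 with DTT. 1.5 nM enzyme and compound were pre-mixed 15 min, then 2 uM Z-FR-AMC substrate added; reaction progress from fluorescence change between first and third reads (60 s).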
Cruzain Triton = inhibitors of Trypanosoma cruzi cruzain with detergent; P25779; purified cruzain, Z-FR-AMC fluorescence, 0.01% Triton; Potency, µM, without a hit: max response, negative = inhibition, actives largely listed as inhibitors; 200,000 compounds, 0.43% hits; AID 1478;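 further: plate controls were neutral wells for no effect and buffer without enzyme for full effect; nearly all actives have a fitted effect of over 40% in size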
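Detergent-containing arm of a paired screen for aggregation-based inhibition: 0.01% Triton X-100 present. Cruzain at 1.5 nM cleaved 2 uM Z-FR-AMC at pH 5.5 with 5 mM DTT; AMC fluorescence gain over 60 s measured activity.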
Active calls of the source: *; ? = inconclusive; ! = repeats disagree. Sampled rows, rich in hits. Any-hit rate of the full collection: about 2.4%. The call rests on the fitted dose curve; in most records, active means well fitted curve in the direction sought with a large enough effect; inconclusive means small, poorly fitted or top-dose-only effect, or another doubt; inactive means no such curve, though single readings can be large; an effect the other way counts as inactive or inconclusive. Potency means the concentration at half of the fitted maximal effect.

SMILES | Cruzain inh noDet | Cruzain Triton
CC(=O)NCCc1nc2ccccc2n1CCCCOc1ccc(Cl)cc1 | ? | -10%
COc1ccc(/C=C2\N=C(C)N(c3ccc(C(=O)O)cc3)C2=O)cc1OC | -8% | -10%
Clc1cccc(/C=N\Nc2nccs2)c1 | 16µM* | 25µM*
COc1ccc(C(=O)C2CN(c3ccccc3)CC2c2ccc(Cl)cc2)cc1 (stereo not given) | 16µM* | 6%
COc1cc(N=c2ssnc2Cl)c(OC)cc1Cl | 25µM* | -11%
CCOc1ccc(CNC(=O)c2cc3c(s2)-c2ccccc2OC3)cc1 | -8% | -15%
CSc1ccc(/C=C(/NC(=O)c2ccc(C)cc2)C(=O)Nc2cccc(C)c2)cc1 | 6.3µM* | -6%
O=C(Nc1ccccc1N1CCCC1)c1cccc(-c2cc3ccccc3oc2=O)c1 | 25µM* | -4%
COc1ccc(C)cc1NC(=O)C1CCN(S(=O)(=O)c2ccc3[nH]c4c(c3c2)CCCCC4)CC1 | 16µM* | -1%
Cc1ccc(NC(=S)NC(NC(=O)c2ccccc2)C(Cl)(Cl)Cl)c(C)c1 (stereo not given) | 6% | -9%
Cc1ccc(-c2nnn(CC(=O)N(c3cccc(F)c3)C(C(=O)NC3CCCC3)c3ccco3)n2)o1 (stereo not given) | 6.3µM* | 2%
CCC(C)C(=O)Nc1nc(C)c(-c2csc(Nc3ccc(Cl)cc3)n2)s1 (stereo not given) | 4µM* | 0%
CCOc1ccc(-c2nn(CC(=O)NC3CCCC3)c3c2cnc2ccc(C)cc23)cc1 | 10% | -2%
COc1ccccc1CCNC(=O)C(C)Sc1nc(-c2ccccc2)cc(C(F)(F)F)n1 (stereo not given) | -9% | -2%
O=S(=O)(O)c1cc(S(=O)(=O)O)c2c(N=Nc3cccc4ccccc34)c(O)ccc2c1 | 22% | 3%
COc1cccc(CSc2nc3sc(C)c(C)c3c(=O)n2Cc2ccco2)c1 | 25µM* | -3%
Cc1onc(-c2ccccc2Cl)c1C(=O)Nc1nc2c(s1)CCCC2 | 25µM* | -1%
CCc1ccc(N2C(=O)CS(=O)(=O)C23C(=O)N(Cc2ccccc2F)c2ccccc23)cc1 (stereo not given) | 3.2µM* | -5%
COC(=O)c1c(C)sc(-c2c(-c3ccc4c(c3)OCCO4)[nH]c3c2c(=O)[nH]c(=O)n3C)c1O | 8% | -1%
CCc1c(C)sc(NC(=O)c2cc(-c3ccc(O)cc3)on2)c1C#N | 7.9µM* | -1%
CC1CCN(C(=O)c2cc(-c3ccc(Br)cc3)on2)CC1 | -5% | 1%
CN1C(=O)CC[C@@H]1c1cccnc1 | -6% | -4%
Cc1oc2ccc(O)c(CN(C)Cc3ccccc3)c2c1C(=O)Nc1cccc(Cl)c1C | ? | -12%
Cc1cc(C)cc(NC(=O)Cn2nnc(-c3nc(-c4ccncc4)no3)c2N)c1 | 14% | -2%
Cc1ccc2nc(SCC(=O)NCc3ccco3)c(C#N)cc2c1 | 25µM* | 2%
SMILES | Cruzain inh noDet | Cruzain Triton
O=C(CCn1c(=O)c2cccn2c2cccnc21)NCc1ccc(F)cc1 | 3% | 0%
CCCN(Cc1cccs1)C(=O)Nc1cc(C)ccc1OC | -9% | -6%
N#Cc1ccc(Cl)cc1NC(=O)COC(=O)[C@H](CCC(N)=O)NC(=O)c1ccc(F)cc1 | 20µM* | 20µM*
COC(=O)c1ccc(CS(=O)(=O)c2ccccc2C)o1 | 16µM* | 3%
CNC(=O)NC1CCCc2ccccc21 (stereo not given) | -7% | 2%
CC(=O)c1cc2c(cc1N/C(=N/S(=O)(=O)c1ccc(Cl)cc1)c1ccc(F)cc1)OCO2 | -1% | 1%
CC(C)[C@H](NC(=O)OCc1ccccc1)C(=O)NCc1ccccc1 | -10% | -3%
COc1ccc(S(=O)(=O)N2CCCCC2)cc1NS(=O)(=O)c1cc(Cl)ccc1Cl | 20µM* | -6%
Cn1c(=O)c2c(nc(N/N=C/c3ccc(OC(=O)c4ccco4)cc3)n2Cc2ccc(F)cc2)n(C)c1=O | ? | -15%
CC(C)c1ccc(/C=C/C(=O)Nc2nncs2)cc1 | ? | -5%
Oc1c(C(c2ccccc2)N2CCC3(CC2)OCCO3)sc2nc(-c3ccco3)nn12 (stereo not given) | 22% | -1%
CC[n+]1c(/C=C/N(C)c2ccccc2)sc2ccc(Cl)cc21 | -16% | -10%
Cc1ccc(S(=O)(=O)c2c(C)nn(-c3ccccc3)c2OC(=O)c2ccccc2F)cc1 | 4% | -1%
CCCCN1CC(c2nc3ccccc3n2CCCCOc2c(C)cccc2C)CC1=O (stereo not given) | 6% | -4%
C[N+](C)(C)[C@H](Cc1c[nH]c(=S)[nH]1)C(=O)O | 8% | -1%
Nc1ncc(S(=O)(=O)NCc2ccc(F)cc2)cn1 | 7% | 1%
COc1ccc(C(=O)Nc2ccc(OC)c(OC)c2)cc1 | -12% | -3%
Cc1ccc2c(CC(=O)Nc3ccc(S(=O)(=O)N4CCCCC4C)cc3)coc2c1 (stereo not given) | 25µM* | -6%
Cc1cc(OC(C)C(=O)N(Cc2ccco2)Cc2ccccc2F)cc(C)c1Cl (stereo not given) | -7% | -14%
Cc1cc2cc3c(C)cc(=O)oc3c(C)c2o1 | 3% | 2%
CC(=O)c1cccc(NC(=O)CN2C(=O)CC(c3ccc(C)cc3C)=Nc3ccccc32)c1 | 14% | -4%
Cc1ccc(NC(=O)C2CCCN(S(=O)(=O)c3c(C)nn(C)c3C)C2)c(C)c1 (stereo not given) | 9% | -1%
O=C(O)c1cc2c(cc1S(=O)(=O)O)[C@H]1[C@@H](C3[C@H]2[C@@]2(Cl)C(Cl)=C(Cl)C3(Cl)C2(Cl)Cl)[C@]2(Cl)C(Cl)=C(Cl)C1(Cl)C2(Cl)Cl (stereo not given in full) | 13% | -1%
CCOC(=O)c1ccc(NC(=O)CSc2nnc3c4ccccc4n(CC)c3n2)cc1 | -11% | -6%
COc1ccccc1[C@@H]1C(c2cccc(Cl)c2)=NN(c2ccccc2)[C@H]1C(=O)N1CCOC1=O | 25µM* | 1%
SMILES | Cruzain inh noDet | Cruzain Triton
O=C(NC(=S)Nc1nc2ccccc2s1)c1cccs1 | -26% | -9%
Cc1cc(-c2csc(N)n2)c(C)n1C | ? | -30%
Cc1ccc2[nH]c3c(NCCCN4CCCC4=O)ncnc3c2c1 | -24% | -24%
Cc1c(C(=O)NCC2COc3ccccc3O2)oc2ccc(S(=O)(=O)N3CCOCC3)cc12 (stereo not given) | 10% | -3%
CN(C)S(=O)(=O)c1ccc(C(=O)Nc2cc(S(=O)(=O)Nc3ccccc3Cl)ccc2N2CCCCC2)cc1 | 25µM* | -5%
Cc1sc2nc(C3CC3)nc(N3CCN(S(=O)(=O)c4ccc(F)cc4)CC3)c2c1C | 16µM* | -2%
CCOc1ccc(N2CC(C(=O)NCc3nnnn3-c3ccc(C)c(C)c3)CC2=O)cc1 (stereo not given) | ? | 3%
Nc1ccc(N2CCN(c3cccc(Cl)c3)CC2)cc1 | 16µM* | -6%
